Changes are numbered by the printed parent chain.
Key:
Experiment in all cases: protein-binding microarray (PBM); PBM: ~300 nM protein, 6 mM HEPES pH 7.8, 80 mM KCl, 0.5 mM EDTA, 0.5 mM EGTA, 6% glycerol, 35 ng/ul poly-dIdC, 1% milk, 1 h, room temperature; Ap Aiptasia and Nv Nematostella (sea anemones) / Co Capsaspora / Aq Amphimedon (sponge) / Dm Drosophila / Hu human; RHD is the Rel homology domain; high values mean tight binding
Details in all cases: dsDNA, one strand shown
GST-Ap-NF-kB RHD = target: T1, GST-Ap-NF-kB RHD (Exaiptasia pallida (Aiptasia), UniProt A0A913YAJ5 2-422)
T1 sequence: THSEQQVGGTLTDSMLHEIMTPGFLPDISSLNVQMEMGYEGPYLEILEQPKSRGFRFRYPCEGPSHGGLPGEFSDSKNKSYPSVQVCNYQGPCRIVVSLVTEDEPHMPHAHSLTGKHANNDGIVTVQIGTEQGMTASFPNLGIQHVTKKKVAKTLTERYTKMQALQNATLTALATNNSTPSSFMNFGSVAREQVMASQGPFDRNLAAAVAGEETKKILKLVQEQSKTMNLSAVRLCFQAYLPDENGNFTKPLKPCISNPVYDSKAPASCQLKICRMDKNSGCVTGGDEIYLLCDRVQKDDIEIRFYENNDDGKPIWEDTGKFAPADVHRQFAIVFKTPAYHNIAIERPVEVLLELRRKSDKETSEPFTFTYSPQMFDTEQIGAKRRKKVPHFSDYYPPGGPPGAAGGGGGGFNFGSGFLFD

[1] = target: T2, GST-Nv-NF-kB (Cys allele) (Nematostella vectensis, UniProt E5G601 2-411)
T2 sequence: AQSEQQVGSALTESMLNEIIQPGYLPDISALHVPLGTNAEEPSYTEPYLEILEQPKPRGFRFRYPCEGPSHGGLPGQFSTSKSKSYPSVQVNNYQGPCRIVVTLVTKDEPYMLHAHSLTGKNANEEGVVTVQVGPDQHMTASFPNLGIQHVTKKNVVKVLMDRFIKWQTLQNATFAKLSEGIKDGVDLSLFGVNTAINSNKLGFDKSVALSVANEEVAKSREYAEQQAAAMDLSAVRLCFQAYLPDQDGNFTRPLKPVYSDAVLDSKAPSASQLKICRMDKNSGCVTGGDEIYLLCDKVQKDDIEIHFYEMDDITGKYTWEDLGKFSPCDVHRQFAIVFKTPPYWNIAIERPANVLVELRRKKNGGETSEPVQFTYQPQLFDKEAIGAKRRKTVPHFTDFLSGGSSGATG

[2] = target: T3, GST-Nv-NF-kB (Ser allele) (Nematostella vectensis, UniProt A7UNT2 2-411)
T3 sequence: T2 sequence with Q21R, C66S, S207N, E215Q, V217A, E225K, A268E, D399E

GST-Co-NF-kB = target: T4, GST-Co-NF-kB (Capsaspora owczarzaki, UniProt F1ARL5 200-546)
T4 sequence: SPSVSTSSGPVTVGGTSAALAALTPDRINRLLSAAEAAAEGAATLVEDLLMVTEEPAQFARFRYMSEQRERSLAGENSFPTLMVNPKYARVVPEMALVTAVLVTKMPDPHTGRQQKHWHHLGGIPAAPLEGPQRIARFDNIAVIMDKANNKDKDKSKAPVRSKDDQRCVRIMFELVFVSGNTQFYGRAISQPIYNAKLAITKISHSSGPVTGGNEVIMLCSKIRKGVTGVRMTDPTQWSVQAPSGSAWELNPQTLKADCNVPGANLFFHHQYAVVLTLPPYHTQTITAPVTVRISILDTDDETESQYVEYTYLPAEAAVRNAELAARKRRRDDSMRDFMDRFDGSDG

GST-Dm-Relish = target: T5, GST-Dm-Relish (Drosophila melanogaster, UniProt Q94527 99-473)
T5 sequence: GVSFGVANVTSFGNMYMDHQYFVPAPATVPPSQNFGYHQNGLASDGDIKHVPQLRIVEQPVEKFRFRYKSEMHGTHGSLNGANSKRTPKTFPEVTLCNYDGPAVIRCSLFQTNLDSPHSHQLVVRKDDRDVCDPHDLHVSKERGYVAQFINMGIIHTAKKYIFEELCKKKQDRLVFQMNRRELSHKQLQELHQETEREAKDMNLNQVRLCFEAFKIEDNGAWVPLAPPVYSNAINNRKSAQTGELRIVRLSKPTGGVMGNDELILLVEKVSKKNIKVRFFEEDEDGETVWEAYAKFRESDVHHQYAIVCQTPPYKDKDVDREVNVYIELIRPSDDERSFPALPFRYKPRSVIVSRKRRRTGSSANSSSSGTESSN

GST-Aq-NF-kB = target: T6, GST-Aq-NF-kB (Amphimedon queenslandica, UniProt A9Y5G7 2-389)
T6 sequence: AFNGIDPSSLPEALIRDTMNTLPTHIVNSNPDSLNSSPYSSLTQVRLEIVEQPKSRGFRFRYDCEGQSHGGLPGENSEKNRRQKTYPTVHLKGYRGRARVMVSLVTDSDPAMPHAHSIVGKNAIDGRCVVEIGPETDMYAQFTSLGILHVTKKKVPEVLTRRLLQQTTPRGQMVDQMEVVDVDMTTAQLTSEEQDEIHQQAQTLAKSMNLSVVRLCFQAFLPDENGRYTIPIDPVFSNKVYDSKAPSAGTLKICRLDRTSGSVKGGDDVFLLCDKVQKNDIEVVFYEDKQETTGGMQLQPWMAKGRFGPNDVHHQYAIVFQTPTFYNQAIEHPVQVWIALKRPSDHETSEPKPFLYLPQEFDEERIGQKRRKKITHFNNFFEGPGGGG

GST-Hu-p50 = GST-Hu-p50 (Homo sapiens, UniProt P19838 7-356)
Sequence of GST-Hu-p50 (P19838 7-356): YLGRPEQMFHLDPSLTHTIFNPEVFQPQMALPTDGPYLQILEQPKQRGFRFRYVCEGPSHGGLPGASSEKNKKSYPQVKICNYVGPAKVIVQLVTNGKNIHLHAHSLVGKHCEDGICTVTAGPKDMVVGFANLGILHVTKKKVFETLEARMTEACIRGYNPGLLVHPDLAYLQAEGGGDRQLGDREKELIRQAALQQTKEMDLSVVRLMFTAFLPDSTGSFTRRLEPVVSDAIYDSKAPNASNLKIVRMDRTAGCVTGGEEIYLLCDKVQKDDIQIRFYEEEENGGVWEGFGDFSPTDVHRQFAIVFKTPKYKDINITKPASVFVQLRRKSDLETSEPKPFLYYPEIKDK

Sequence: CCGATTAACATCAAAAAATCCCGTGATGTTAATCGGGTCTTGATTCGCTTGACGCTGCTG
- binding signal (GST-Ap-NF-kB RHD): 5.57 z-score
- binding signal [1]: 6.22 z-score
- binding signal [2]: 5.2 z-score
- binding signal (GST-Co-NF-kB): 2.99 z-score
- binding signal (GST-Dm-Relish): 8.31 z-score
- binding signal (GST-Aq-NF-kB): 6.71 z-score
- binding signal (GST-Hu-p50): 4.97 z-score

Sequence: CCGATTAACATCAGATCTCCCCCTGATGTTAATCGGGTCTTGATTCGCTTGACGCTGCTG
- binding signal (GST-Ap-NF-kB RHD): 6.98 z-score
- binding signal [1]: 5.31 z-score
- binding signal [2]: 6.01 z-score
- binding signal (GST-Co-NF-kB): 8.07 z-score
- binding signal (GST-Dm-Relish): 2.64 z-score
- binding signal (GST-Aq-NF-kB): 4.88 z-score
- binding signal (GST-Hu-p50): 5.76 z-score

Sequence: CCGATTAACATCACGGAACCCCCTGATGTTAATCGGGTCTTGATTCGCTTGACGCTGCTG
- binding signal (GST-Ap-NF-kB RHD): 7.51 z-score
- binding signal [1]: 4.89 z-score
- binding signal [2]: 6.13 z-score
- binding signal (GST-Co-NF-kB): 2.13 z-score
- binding signal (GST-Dm-Relish): 9.21 z-score
- binding signal (GST-Aq-NF-kB): 5.54 z-score
- binding signal (GST-Hu-p50): 5.79 z-score

Sequence: CCGATTAACATCAGGACAACCCCTGATGTTAATCGGGTCTTGATTCGCTTGACGCTGCTG
- binding signal (GST-Ap-NF-kB RHD): 3.21 z-score
- binding signal [1]: 3.16 z-score
- binding signal [2]: 1.17 z-score
- binding signal (GST-Co-NF-kB): 1.02 z-score
- binding signal (GST-Dm-Relish): 2.63 z-score
- binding signal (GST-Aq-NF-kB): 5.78 z-score
- binding signal (GST-Hu-p50): 2.98 z-score

Sequence: CCGATTAACATCAAATCTCCCCCTGATGTTAATCGGGTCTTGATTCGCTTGACGCTGCTG
- binding signal (GST-Ap-NF-kB RHD): 8.37 z-score
- binding signal [1]: 6.08 z-score
- binding signal [2]: 9.76 z-score
- binding signal (GST-Co-NF-kB): 10.1 z-score
- binding signal (GST-Dm-Relish): 4.14 z-score
- binding signal (GST-Aq-NF-kB): 6.11 z-score
- binding signal (GST-Hu-p50): 7.19 z-score

Sequence: CCGATTAACATCAGGCAATCCCCTGATGTTAATCGGGTCTTGATTCGCTTGACGCTGCTG
- binding signal (GST-Ap-NF-kB RHD): 7.27 z-score
- binding signal [1]: 7.19 z-score
- binding signal [2]: 6.86 z-score
- binding signal (GST-Co-NF-kB): 1.6 z-score
- binding signal (GST-Dm-Relish): 6.78 z-score
- binding signal (GST-Aq-NF-kB): 7.01 z-score
- binding signal (GST-Hu-p50): 5.39 z-score

Sequence: CCGATTAACATCAAATTCCCACATGATGTTAATCGGGTCTTGATTCGCTTGACGCTGCTG
- binding signal (GST-Ap-NF-kB RHD): 2 z-score
- binding signal [1]: 3.53 z-score
- binding signal [2]: 3.94 z-score
- binding signal (GST-Co-NF-kB): 3.33 z-score
- binding signal (GST-Dm-Relish): 4.42 z-score
- binding signal (GST-Aq-NF-kB): 2.66 z-score
- binding signal (GST-Hu-p50): 2.85 z-score

Sequence: CCGATTAACATCAAAATTCCCAGTGATGTTAATCGGGTCTTGATTCGCTTGACGCTGCTG
- binding signal (GST-Ap-NF-kB RHD): 3.76 z-score
- binding signal [1]: 5.07 z-score
- binding signal [2]: 4.98 z-score
- binding signal (GST-Co-NF-kB): 4.87 z-score
- binding signal (GST-Dm-Relish): 5.12 z-score
- binding signal (GST-Aq-NF-kB): 4.23 z-score
- binding signal (GST-Hu-p50): 4.24 z-score

Sequence: CCGATTAACATCACCCCCGCCCCTGATGTTAATCGGGTCTTGATTCGCTTGACGCTGCTG
- binding signal (GST-Ap-NF-kB RHD): 4.47 z-score
- binding signal [1]: 3.37 z-score
- binding signal [2]: 3.72 z-score
- binding signal (GST-Co-NF-kB): 6.71 z-score
- binding signal (GST-Dm-Relish): 4.74 z-score
- binding signal (GST-Aq-NF-kB): 4.27 z-score
- binding signal (GST-Hu-p50): 3.7 z-score

Sequence: CCGATTAACATCAAATTCCCAATTGATGTTAATCGGGTCTTGATTCGCTTGACGCTGCTG
- binding signal (GST-Ap-NF-kB RHD): 1.09 z-score
- binding signal [1]: 3.19 z-score
- binding signal [2]: 3.78 z-score
- binding signal (GST-Co-NF-kB): 2.62 z-score
- binding signal (GST-Dm-Relish): 3.56 z-score
- binding signal (GST-Aq-NF-kB): 2.06 z-score
- binding signal (GST-Hu-p50): 2.67 z-score

From publication PMC5700166
